Inconclusive results are not listed. Activity calls are given as the source filed them. Unless noted, calls come from the whole dose curve; as a rule, active = well fitted curve in the direction sought with a large enough effect in the repeat runs; inconclusive = weak or mixed curves; inactive = no such curve, though single readings can be large; an effect the other way counts as inactive or inconclusive.
Columns and labels:
[1] = qHTS assay to identify small molecule antagonists of the sonic hedgehog signaling (Shh) pathway (AID 1259369; calls by dose curve; note: potency is the fitted concentration of half-maximal effect; nearly all actives have a fitted effect of over 45% in size)
Outline: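 Screening used 3T3Gli1-Luc cells at 2,000 per well, compounds delivered in DMSO, and conditioned medium as agonist stimulus; plates incubated 24hr at 37 C and 5% CO2 before a 30min luciferase step.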

[2] = qHTS assay to identify small molecule agonists of the androgen receptor (AR) signaling pathway in the presence of an antagonist - cell viability counter screen (AID 1259379); note: nearly all actives have a fitted effect of over 25% in size; note: potency is the fitted concentration of half-maximal effect
Outline: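 In MDA-kb2 cells (human breast carcinoma, MMTV-luciferase), compounds at 15 concentrations plus 3.0uM nilutamide; 16 hr, 37C, 0% CO2; CellTiter-Fluor fluorescence read for viability.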

[3] = qHTS assay to identify small molecule antagonists of the estrogen receptor beta (ER-beta) signaling pathway - cell viability counter screen (AID 1259382); note: nearly all actives have a fitted effect of over 55% in size; note: potency is the fitted concentration of half-maximal effect
Outline: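 Tox21 10K library tested in qHTS format on ER-beta-bla HEK293T cells stimulated with 1nM E2; 16 hr treatment at 37C. Same-well CellTiter-Glo luminescence served as the cell viability measure.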

[4] = qHTS assay to identify small molecule agonists or antagonists of the thyroid stimulating hormone receptor (TSHR) signaling pathway - wild type cell line counter screen (AID 1259384; calls by dose curve)
Outline: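 Wild-type Hek293 cells, 800/well, 18 h at 37C, then compound with Ro20-1724 for 30 min RT. cAMP by HTRF (cAMP-d2/anti-cAMP cryptate), 1 h RT, fluorescence read. 15 concentrations, triplicates.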

[5] = biological target: Progesterone receptor (Homo sapiens) (UniProt P06401); test: qHTS assay to identify small molecule agonists of the progesterone receptor (PR) signaling pathway (AID 1346784; calls by dose curve; note: nearly all actives have a fitted effect of over 30% in size)
Outline: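 PR-UAS-bla HEK 293T cells (beta-lactamase reporter under UAS) in 2% charcoal-stripped FBS, dosed with 23 nL compound after 6 hr, incubated 16hr at 37C. LiveBLAzer B/G FRET substrate added, fluorescence read after 2 hours.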

[6] = qHTS assay to identify small molecule antagonists of the TGF-beta/Smad signaling pathway - cell viability counter screen (AID 1346824); note: nearly all actives have a fitted effect of over 50% in size
Outline: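 SBE-bla HEK 293T cells, incubated overnight, then compound plus 0.25 ng/mL TGF-beta1 (stock added) for 5 hr at 37 C. Viability was read in the same wells by CellTiter-Glo luminescence after 30 min at room temperature.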

[7] = biological target: Thyrotropin-releasing hormone receptor (Homo sapiens) (UniProt P34981); test: qHTS assay to identify small molecule agonists of the thyrotropin-releasing hormone receptor (TRHR) signaling pathway (AID 1346891; calls by dose curve; note: series mostly up to about 58 µM)
Outline: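 HEK293 cells expressing TRHR plated 18 h at 37 C/5% CO2, calcium dye-loaded 2 h at 37 C, then compound added (agonist mode); kinetic calcium fluorescence read 3 min at 1 s intervals; 15 concentrations in triplicate.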

[8] = biological target: Estrogen receptor beta (Homo sapiens) (UniProt Q92731); test: qHTS assay to identify small molecule agonists of the estrogen receptor beta (ER-beta) signaling pathway (AID 1259377; active = well fitted activation curve with a large enough effect in the signal ratio in the repeat runs, not every such curve was filed as active; the % refers to the signal ratio)
Outline: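 ER-beta-UAS-bla HEK293T cells in medium with 2% charcoal-stripped FBS were exposed to compounds for 16 h at 37C. Beta-lactamase reporter activity was read as fluorescence after 2 h with LiveBLAzer B/G FRET substrate at room temperature.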

[9] = biological target: Estrogen receptor beta (Homo sapiens) (UniProt Q92731); test: qHTS assay to identify small molecule antagonists of the estrogen receptor beta (ER-beta) signaling pathway (AID 1259378; active = well fitted inhibition curve with a large enough effect in the signal ratio in the repeat runs, not every such curve was filed as active; the % refers to the signal ratio)
Outline: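 ER-beta-UAS-bla HEK293T cells in 2% charcoal-stripped FBS medium treated with compound plus 1nM final 17-beta-estradiol for 16 hr at 37C. Beta-lactamase reporter read by FRET substrate fluorescence after 2 hours at room temperature.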

[10] = qHTS assay to identify small molecule agonists of the estrogen receptor beta (ER-beta) signaling pathway - cell viability counter screen (AID 1259380); note: nearly all actives have a fitted effect of over 30% in size; note: potency is the fitted concentration of half-maximal effect
Outline: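 Viability of ER-beta-UAS-bla HEK293T cells was determined by CellTiter-Glo luminescence following 16 hr treatment with test compounds at 37C.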

[11] = qHTS assay to identify small molecule agonists of the estrogen receptor alpha (ER-alpha) signaling pathway in the presence of an antagonist - cell viability counter screen (AID 1259386);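 note: cells exposed to compounds for 22 h at 37 °C before the viability read; nearly all actives have a fitted effect of over 30% in size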; note: potency is the fitted concentration of half-maximal effect
Outline: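 Fluorescent CellTiter-Fluor viability signal from VM7Luc4E2 cells, with the reagent added during the final hour of a 22hr compound exposure at 37C in the presence of 10.0nM ICI-182,780.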

[12] = qHTS assay to identify small molecule antagonists of the progesterone receptor (PR) signaling pathway - cell viability counter screen (AID 1346798); note: nearly all actives have a fitted effect of over 50% in size; note: potency is the fitted concentration of half-maximal effect
Outline: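 PR-UAS-bla HEK293T cells, 3,000/well in 2% charcoal-stripped FBS medium, dosed with compounds plus R5020 agonist and incubated 16 h at 37C. Viability then measured in the same wells by CellTiter-Glo luminescence after 30 min at RT.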

[13] = qHTS assay to identify small molecule agonists of the progesterone receptor (PR) signaling pathway - cell viability counter screen (AID 1346799; calls by dose curve; note: nearly all actives have a fitted effect of over 45% in size; note: potency is the fitted concentration of half-maximal effect)
Outline: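 Counter screen in the PR-UAS-bla HEK293T wells (2% charcoal-stripped FBS, 16 h compound exposure at 37 C) after the bla read. CellTiter-Glo added, 30 min at room temperature, luminescence read as cell viability.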

[14] = qHTS assay to identify small molecule agonists of the TGF-beta/Smad signaling pathway - cell viability counter screen (AID 1346829); note: top concentration of the series differs between compounds; nearly all actives have a fitted effect of over 45% in size
Outline: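 Here the cytotoxicity of library compounds is measured in SBE-bla HEK 293T cells treated for 5 hr, using CellTiter-Glo added to wells already read for the beta-lactamase reporter.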

[15] = qHTS assay to identify small molecule agonists of the TGF-beta/Smad signaling pathway (AID 1346859; active = well fitted activation curve with a large enough effect in the signal ratio in the repeat runs, not every such curve was filed as active; the % refers to the signal ratio; note: series mostly up to about 77 µM)
Outline: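 SBE-bla HEK293T cells plated overnight, then compound exposure for 5 h at 37 C. Beta-lactamase reporter read with LiveBLAzer B/G FRET substrate after 2 h at room temperature, fluorescence at 405 nm excitation, 460/530 nm emission.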

[16] = biological target: Thyrotropin-releasing hormone receptor (Homo sapiens) (UniProt P34981); test: qHTS assay to identify small molecule antagonists of the thyrotropin-releasing hormone receptor (TRHR) signaling pathway (AID 1346877; active = well fitted inhibition curve with a large enough effect in the repeat runs, not every such curve was filed as active; note: series mostly up to about 51 µM)
Outline: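 In this cell-based calcium flux format, HEK293 cells expressing TRHR received test compound for 5 min before the agonist TRH (1 nM final). Dye loading lasted 2 h at 37 °C.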

[17] = biological target: Estrogen receptor (Homo sapiens) (UniProt P03372); test: qHTS assay to identify small molecule agonists of the estrogen receptor alpha (ER-alpha) signaling pathway in the presence of an antagonist (AID 1259383; calls by dose curve; note: top concentration of the series differs between compounds; nearly all actives have a fitted effect of over 15% in size)
Outline: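 In VM7Luc4E2 cells, 4,000 per well, compounds at 15 concentrations were co-incubated 22hr at 37C with 10.0nM final ICI-182,780. Luminescence from the stably transfected 4×ERE-luciferase reporter was recorded 30min after ONE-Glo addition.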

[18] = biological target: Progesterone receptor (Homo sapiens) (UniProt P06401); test: qHTS assay to identify small molecule antagonists of the progesterone receptor (PR) signaling pathway (AID 1346795; active = well fitted inhibition curve with a large enough effect in the signal ratio in the repeat runs, not every such curve was filed as active; the % refers to the signal ratio; note: potency is the fitted concentration of half-maximal effect)
Outline: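 PR-UAS-bla HEK293T cells with beta-lactamase reporter under UAS control, in 2% charcoal-stripped FBS, treated with compounds plus 1 nM promegestone (R5020, final) for 16 hr at 37C. Read-out: FRET beta-lactamase substrate fluorescence after 2 hr at room temperature.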

[19] = biological target: Thyrotropin receptor (Homo sapiens) (UniProt P16473); test: qHTS assay to identify small molecule antagonists of the thyroid stimulating hormone receptor (TSHR) signaling pathway (AID 1259385; calls by dose curve; note: nearly all actives have a fitted effect of over 20% in size)
Outline: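 TSHR-HEK293 cells (800/well) plated 18 h, then compounds with Ro20-1724 and TSH at 1.5 ng/mL final, 30 min at room temperature. cAMP quantified by HTRF (cAMP-d2/anti-cAMP-cryptate, 1 h); 15 concentrations in triplicate.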

Measured: Potency

Estrogen receptor (Homo sapiens), sequence (P03372 whole entry, looked up): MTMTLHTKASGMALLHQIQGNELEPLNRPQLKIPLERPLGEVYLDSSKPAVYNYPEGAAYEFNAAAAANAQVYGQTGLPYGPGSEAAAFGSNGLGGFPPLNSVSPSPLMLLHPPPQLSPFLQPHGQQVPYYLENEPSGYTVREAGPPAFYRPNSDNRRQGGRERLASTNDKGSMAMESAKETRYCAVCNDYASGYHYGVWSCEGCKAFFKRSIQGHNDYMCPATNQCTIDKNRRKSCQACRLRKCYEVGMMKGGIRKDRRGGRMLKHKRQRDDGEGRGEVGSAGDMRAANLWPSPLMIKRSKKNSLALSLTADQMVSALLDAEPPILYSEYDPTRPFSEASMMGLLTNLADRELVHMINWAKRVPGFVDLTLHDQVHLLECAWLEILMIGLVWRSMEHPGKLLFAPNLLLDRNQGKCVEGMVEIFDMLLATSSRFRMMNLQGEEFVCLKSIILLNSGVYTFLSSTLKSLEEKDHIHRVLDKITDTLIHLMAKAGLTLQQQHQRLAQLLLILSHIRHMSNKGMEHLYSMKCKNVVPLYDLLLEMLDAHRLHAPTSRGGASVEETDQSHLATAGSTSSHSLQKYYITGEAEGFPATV
Progesterone receptor (Homo sapiens), sequence (P06401 whole entry, looked up): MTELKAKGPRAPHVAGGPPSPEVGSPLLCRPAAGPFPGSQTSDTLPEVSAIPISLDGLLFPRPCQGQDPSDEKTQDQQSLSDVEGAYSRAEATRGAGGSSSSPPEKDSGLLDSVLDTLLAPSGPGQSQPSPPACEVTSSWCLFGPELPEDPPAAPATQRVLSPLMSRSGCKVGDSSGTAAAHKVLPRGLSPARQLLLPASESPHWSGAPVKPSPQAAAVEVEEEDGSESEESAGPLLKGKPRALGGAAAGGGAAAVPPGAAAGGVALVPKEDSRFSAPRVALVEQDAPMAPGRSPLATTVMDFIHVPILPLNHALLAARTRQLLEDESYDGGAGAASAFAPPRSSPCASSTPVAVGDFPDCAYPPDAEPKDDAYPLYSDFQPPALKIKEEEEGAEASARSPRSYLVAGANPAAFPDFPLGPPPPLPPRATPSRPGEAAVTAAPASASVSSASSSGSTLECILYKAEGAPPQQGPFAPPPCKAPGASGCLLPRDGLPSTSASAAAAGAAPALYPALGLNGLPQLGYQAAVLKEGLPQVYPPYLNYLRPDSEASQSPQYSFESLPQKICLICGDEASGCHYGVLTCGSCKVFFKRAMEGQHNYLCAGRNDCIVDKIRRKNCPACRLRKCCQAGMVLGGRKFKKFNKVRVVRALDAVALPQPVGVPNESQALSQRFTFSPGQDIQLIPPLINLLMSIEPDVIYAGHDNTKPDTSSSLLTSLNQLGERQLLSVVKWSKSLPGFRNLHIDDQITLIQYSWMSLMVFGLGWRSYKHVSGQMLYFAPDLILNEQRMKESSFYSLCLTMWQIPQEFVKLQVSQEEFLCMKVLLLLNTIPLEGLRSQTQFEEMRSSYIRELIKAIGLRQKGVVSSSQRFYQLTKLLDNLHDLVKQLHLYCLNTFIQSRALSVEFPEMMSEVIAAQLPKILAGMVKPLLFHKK
Estrogen receptor beta (Homo sapiens), sequence (Q92731 whole entry, looked up): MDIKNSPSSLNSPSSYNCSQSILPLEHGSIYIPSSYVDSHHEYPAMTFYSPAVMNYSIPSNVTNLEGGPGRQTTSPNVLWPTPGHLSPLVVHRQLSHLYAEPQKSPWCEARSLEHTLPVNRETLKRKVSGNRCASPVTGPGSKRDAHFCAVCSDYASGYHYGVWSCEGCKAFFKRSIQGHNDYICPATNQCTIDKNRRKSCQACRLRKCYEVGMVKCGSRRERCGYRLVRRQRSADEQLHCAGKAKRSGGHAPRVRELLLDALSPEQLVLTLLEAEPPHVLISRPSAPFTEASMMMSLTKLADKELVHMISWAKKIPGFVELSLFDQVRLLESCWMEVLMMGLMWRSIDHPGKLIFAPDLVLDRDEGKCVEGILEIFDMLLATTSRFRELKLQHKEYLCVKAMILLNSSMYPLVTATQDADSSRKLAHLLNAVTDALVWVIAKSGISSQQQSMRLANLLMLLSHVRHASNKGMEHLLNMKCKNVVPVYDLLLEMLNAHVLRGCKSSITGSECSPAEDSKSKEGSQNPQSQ
Thyrotropin-releasing hormone receptor (Homo sapiens), sequence (P34981 whole entry, looked up): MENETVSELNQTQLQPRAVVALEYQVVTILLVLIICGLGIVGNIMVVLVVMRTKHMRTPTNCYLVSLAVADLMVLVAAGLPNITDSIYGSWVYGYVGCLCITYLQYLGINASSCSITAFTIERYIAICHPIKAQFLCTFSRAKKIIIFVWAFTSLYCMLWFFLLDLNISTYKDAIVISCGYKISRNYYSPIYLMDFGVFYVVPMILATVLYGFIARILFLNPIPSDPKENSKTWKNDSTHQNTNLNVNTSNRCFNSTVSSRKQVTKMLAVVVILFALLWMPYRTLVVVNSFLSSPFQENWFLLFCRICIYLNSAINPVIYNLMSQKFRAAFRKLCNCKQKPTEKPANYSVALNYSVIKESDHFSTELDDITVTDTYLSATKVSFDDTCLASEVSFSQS
Thyrotropin receptor (Homo sapiens), sequence (P16473 whole entry, looked up): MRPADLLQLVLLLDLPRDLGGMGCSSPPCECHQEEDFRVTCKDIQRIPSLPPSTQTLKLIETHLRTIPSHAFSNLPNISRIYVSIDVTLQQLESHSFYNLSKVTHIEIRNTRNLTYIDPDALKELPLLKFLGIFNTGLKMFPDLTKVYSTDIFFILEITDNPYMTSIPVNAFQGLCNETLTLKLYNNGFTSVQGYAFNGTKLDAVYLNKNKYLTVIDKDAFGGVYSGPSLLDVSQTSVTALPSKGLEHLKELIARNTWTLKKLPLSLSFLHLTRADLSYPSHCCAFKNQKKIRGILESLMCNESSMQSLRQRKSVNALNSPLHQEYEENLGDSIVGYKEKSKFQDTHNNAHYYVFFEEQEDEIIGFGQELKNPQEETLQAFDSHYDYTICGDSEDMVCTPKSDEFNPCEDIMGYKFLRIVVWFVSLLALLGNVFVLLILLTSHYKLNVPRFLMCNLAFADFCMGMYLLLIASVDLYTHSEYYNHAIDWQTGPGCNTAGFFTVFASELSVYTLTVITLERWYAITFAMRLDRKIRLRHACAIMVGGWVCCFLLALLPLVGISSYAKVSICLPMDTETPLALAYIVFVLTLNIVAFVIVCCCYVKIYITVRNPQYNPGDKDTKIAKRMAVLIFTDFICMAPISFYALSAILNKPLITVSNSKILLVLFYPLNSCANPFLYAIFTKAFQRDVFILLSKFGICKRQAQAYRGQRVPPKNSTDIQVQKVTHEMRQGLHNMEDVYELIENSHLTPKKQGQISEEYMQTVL

CCCCC/C=C\C/C=C\CCCCCCCC(=O)NC(C)c1ccccc1 (stereo unspecified)
inactive: [2] | [3] | [4] | [5] | [6] | [7]
active: [1] 13.3 µM

CC(C)(C)OCC1CO1 (stereo unspecified)
not listed: [1] | [17] | [18] | [19]
inactive: all other assays above

CCC(CC)Nc1ccc(C)c(C)c1
not listed: [1] | [4] | [19]
inactive: all other assays above

Cc1ccccc1S(=O)(=O)O
not listed: [1] | [17]
inactive: all other assays above

CN1C[C@H]2c3ccccc3Oc3ccc(Cl)cc3[C@@H]2C1
not listed: [1] | [10] | [13] | [18]
inactive: all other assays above

CN1CCC(N(Cc2cccs2)c2ccccc2)CC1
active: [12] 23.7 µM | [13] 15 µM
not listed: [1] | [7] | [10] | [16] | [18]
inactive: all other assays above

CN(C)C(=O)NC1(c2ccccc2)CCN(CC[C@@]2(c3ccc(F)c(F)c3)CN(C(=O)c3ccccc3)CCO2)CC1
active: [10] 71.4 µM
not listed: [1] | [3] | [8] | [9] | [12] | [14] | [17]
inactive: all other assays above

CC[N+]1(CC)CCC(=C(c2ccccc2)c2ccccc2)C1C (stereo unspecified)
not listed: [1] | [2] | [7] | [8] | [9] | [14] | [16] | [17]
inactive: all other assays above

CCCCCCCCCCCCN1CCCCCC1=O
inactive: [8] | [2] | [3] | [4] | [11] | [12] | [6] | [15] | [16] | [7]
active: [10] 30.6 µM

COc1ccc(C(=O)Nc2nc3ccccc3c(NCc3ccccc3)c2C#N)cc1
inactive: [9] | [2] | [3] | [5] | [18] | [12] | [13] | [6] | [14]
active: [10] 27.3 µM

CCCCc1nc2cccnc2n1Cc1ccc(-c2ccccc2-c2nnn[nH]2)cc1
inactive: [8] | [2] | [4] | [19] | [12] | [13] | [6] | [14] | [7]

CO[C@@H]1[C@H](OC(=O)/C=C/C=C/C=C/C=C/C(=O)O)CC[C@]2(CO2)[C@H]1[C@@]1(C)O[C@@H]1CC=C(C)C
not listed: [1] | [2]
inactive: all other assays above

C[C@H](CCC(=O)O)[C@H]1CC[C@H]2[C@@H]3CC[C@@H]4C[C@H](O)CC[C@]4(C)[C@H]3C[C@H](O)[C@]12C
inactive: [8] | [17] | [4] | [11] | [6] | [14] | [16] | [7]
active: [10] 48.7 µM | [13] 54.6 µM

CCN(CC)CCNc1ccc(CNC=O)c2sc3ccc(OC)cc3c(=O)c12
active: [10] 8.63 µM | [3] 8.63 µM | [11] 13.7 µM | [18] 43.3 µM | [12] 24.3 µM | [13] 27.3 µM
inactive: [5] | [6] | [15] | [16] | [7]

C[N+]1(CC2COC(c3ccccc3)(C3CCCCC3)O2)CCCCC1 (stereo unspecified)
not listed: [1] | [2] | [7] | [14] | [16] | [17]
inactive: all other assays above

CCOC(=O)NCCOc1ccc(Oc2ccccc2)cc1
active: [2] 61.1 µM | [18] 17.2 µM
not listed: [1] | [8] | [9] | [10] | [12] | [13]
inactive: all other assays above

Source: PubChem BioAssay (Tox21)
